From PubChem BioAssay
Most compounds without a hit are left out; they make up all but 13% or so of the library.
A350 fluor = compounds fluorescent in Alexa 350 spectral region; max dye-equivalent concentration, M; AID 590; Compound autofluorescence, 340/450 nm, Alexa 350 dye-equivalents; active compounds read high; 59,000 compounds, 11% hits; in the data active means max dye-equivalent concentration above about 10 nM; inconclusive means mostly about 1.1 nM to 9.6 nM
HADH2 inhib = inhibitors of human HADH2 dehydrogenase | Potency, µM (doses to about 57.1 µM), hits mostly inhibitors | 73,000 compounds, 3.4% hits | recombinant HADH2, NADH fluorescence, beta-hydroxybutyryl-CoA | Q99714; further: nearly all actives have a fitted effect of over 60% in size
Target sequence (Q99714 whole entry, looked up, one chain of several): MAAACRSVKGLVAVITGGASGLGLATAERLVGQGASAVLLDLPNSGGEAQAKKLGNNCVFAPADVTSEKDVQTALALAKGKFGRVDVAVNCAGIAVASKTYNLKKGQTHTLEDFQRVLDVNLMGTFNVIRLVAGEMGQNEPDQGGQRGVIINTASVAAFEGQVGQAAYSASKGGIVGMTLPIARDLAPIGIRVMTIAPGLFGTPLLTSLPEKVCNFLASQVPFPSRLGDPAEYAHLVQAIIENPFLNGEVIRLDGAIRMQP
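NADH fluorescence (ex 360/em 450 nm) read every 30 s for 4 min; activity taken as last-minus-first time point difference. Enzyme 20 nM, NAD+ 1 mM, beta-hydroxybutyryl-CoA 90 uM, pH 9.0 Tris buffer.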
HSD17B inhib = HSD17B dehydrogenase inhibition; Q99714; recombinant HSD17B10, NADH fluorescence kinetic; Potency, µM (doses to about 57.1 µM), usual class: inhibitors; 75,000 compounds, 7.6% hits; AID 893;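 further: the protocol describes HADH2 (HSD17B10) and not the HSD17B4 of the title; nearly all actives have a fitted effect of over 70% in size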
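20 nM HADH2, pH 9.0 Tris/Tween; cpd preinc 15 min RT; start w/ 1 mM NAD+ + 90 uM b-hydroxybutyryl-CoA; kinetic fluor ex360/em450 q30s x 4 min; delta last-first.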
AID923 = qHTS Assay for Allosteric/Competitive Inhibitors of Caspase-1: Spectroscopic Profiling in AFC Spectral Region; 75,000 compounds, 1.1% hits; Potency, µM (top dose mostly 57.5 µM), hits mostly activators; compound fluorescence, AFC spectral region (405/520 nm)
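Titrations up to 57 uM read every 20 sec for 3 min (405/520 nm) with 50 nM caspase 1 and 5 uM Ac-WEHD-AFC, pH 7.5 HEPES buffer. Fluorescence-vs-time intercept gave baseline, scaled against on-plate AFC standard.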
4MU fluor = compounds fluorescent in 4-MU spectral region | compound autofluorescence, 340/450 nm, 4-MU equivalents; active compounds read high | max dye-equivalent concentration, M | 59,000 compounds, 11% hits; in the data active means max dye-equivalent concentration above about 10 nM; inconclusive means mostly about 1.1 nM to 9.6 nM
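Intrinsic fluorescence at 340/450 nm (ex/em) was read after 15 min at room temperature in pH 8.0, 100 mM Tris. Each compound concentration expressed as 4-MU-equivalent concentration from a six-point 4-MU standard series on each plate.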
Numbers stand for hits; [ ] = another dose, or the depositor's remark. Unless noted, the call rests on the fitted dose curve; in most records, active means well fitted curve in the direction sought with a large enough effect; inconclusive means small, poorly fitted or top-dose-only effect, or another doubt; inactive means no such curve, though single readings can be large; an effect the other way counts as inactive or inconclusive.

What do the screens show for `c1ccc2c(c1)Cn1nnnc1-2`?
A350 fluor: inactive; HADH2 inhib: inactive; HSD17B inhib: inactive; AID923: inactive; 4MU fluor: inactive

What do the screens show for `COC(=O)c1c(N)c(C#N)c2n1CCCCC2`?
A350 fluor: 2.6e-08M; HADH2 inhib: inactive; HSD17B inhib: inactive; AID923: inactive; 4MU fluor: 2.2e-08M

What do the screens show for `COc1ccc(S(=O)(=O)C(C#N)c2nc3ccccc3nc2N2CCC(C)CC2)cc1` (stereo not given)?
A350 fluor: 2.72e-08M; HADH2 inhib: inactive; HSD17B inhib: inactive; AID923: inactive; 4MU fluor: 2.34e-08M

How did CCCCN(C)C(=O)CCC(=O)Nc1ccc2nc(N3CCOCC3)cc(C)c2c1 do in these assays?
A350 fluor: 1.3e-06M; HADH2 inhib: 7.9µM; HSD17B inhib: 25µM; AID923: inactive; 4MU fluor: 1.5e-06M

Results for C=CCn1c(=O)n(CCOC)c(=O)c2sc3ccccc3c21 ?
HADH2 inhib: 31.6µM; HSD17B inhib: 31.6µM; AID923: inactive

How did COc1ccccc1CC(=N)N1C[C@@H]2C(=O)CCC(c3ccccc3)(c3ccccc3)[C@@H]2C1 do in these assays?
HADH2 inhib: inactive; HSD17B inhib: inactive; AID923: inactive

How did Cc1cc(N2CCOCC2)nc2ccc(NC(=O)CCC(=O)N3CCC(C)CC3)cc12 do in these assays?
A350 fluor: 1e-06M; HADH2 inhib: 25µM; HSD17B inhib: 16µM; AID923: inactive; 4MU fluor: 1.1e-06M

Results for CS(=O)(=O)N1CCN(c2ccccc2NC(=O)c2ccc(-c3ccc(Cl)cc3Cl)o2)CC1 ?
A350 fluor: 2.5e-08M; HADH2 inhib: inactive; HSD17B inhib: 25µM; AID923: inactive; 4MU fluor: 2.8e-08M

How did Cc1cc(C)nc(-n2nc(C)c3c(C(F)F)cc(C)nc32)n1 do in these assays?
A350 fluor: 5e-08M; HADH2 inhib: inactive; HSD17B inhib: inactive; AID923: inactive; 4MU fluor: 2.6e-08M

What do the screens show for `CCOC(=O)c1c(-c2cccs2)csc1NC(=O)CSc1ncn[nH]1`?
A350 fluor: inactive; HADH2 inhib: 12.6µM; HSD17B inhib: inconclusive; AID923: inactive; 4MU fluor: inactive

What do the screens show for `CCOc1cccc(-c2nc(C(N)=O)c3[nH]c(=O)n(-c4cccc(Cl)c4)c3n2)c1O`?
HADH2 inhib: inactive; HSD17B inhib: inactive; AID923: inactive

Results for N#CC(c1nc2ccccc2nc1N1CCCCC1)S(=O)(=O)c1ccc(Cl)cc1 (stereo not given) ?
A350 fluor: 1.46e-08M; HADH2 inhib: inactive; HSD17B inhib: inactive; AID923: inactive; 4MU fluor: 1.44e-08M

How did Cc1cccc(Cc2c(C)nc3nc(SCC(=O)NCc4ccco4)nn3c2C)c1 do in these assays?
A350 fluor: inactive; HADH2 inhib: inactive; HSD17B inhib: inconclusive; AID923: inactive; 4MU fluor: inactive

What do the screens show for `CCOC(=O)c1c(-c2cccs2)csc1NC(=O)CCCC(=O)O`?
A350 fluor: inactive; 4MU fluor: inactive

What do the screens show for `Cc1cccc(S(=O)(=O)C(C#N)c2nc3ccccc3nc2N2CCOCC2)c1` (stereo not given)?
A350 fluor: 2.33e-08M; HADH2 inhib: inactive; HSD17B inhib: inactive; AID923: inactive; 4MU fluor: 1.66e-08M

Results for Cc1cc(C)n(CC(O)Cn2c3ccccc3c3ccccc32)c(=O)n1 (stereo not given) ?
HADH2 inhib: inactive; HSD17B inhib: inactive; AID923: inactive

What do the screens show for `Oc1cc(O)c2c(c1)O[C@H](c1ccc(O)c(O)c1)[C@@H](O)C2`?
A350 fluor: inactive; HADH2 inhib: inconclusive; HSD17B inhib: inactive; AID923: inactive; 4MU fluor: inactive

Results for NCCC[C@@H](CC(=O)N[C@@H]1CCCC[C@H]1C(=O)N[C@H](CC(=O)N[C@@H](CCC(=O)O)CC(=O)O)Cc1ccccc1)NC(=O)C[C@H](Cc1c[nH]c2ccccc12)NC(=O)[C@@H]1CNCC[C@H]1N ?
HADH2 inhib: inactive

How did O=C(Nc1ccc(Oc2ccccc2)cc1)C1CCCO1 (stereo not given) do in these assays?
HADH2 inhib: inactive; HSD17B inhib: inactive; AID923: inactive

Results for Cc1ccc(-n2c(=O)[nH]c3c(C(N)=O)nc(-c4ccc(C)o4)nc32)cc1 ?
A350 fluor: 2.14e-08M; HADH2 inhib: inactive; HSD17B inhib: 25.1µM; AID923: inactive; 4MU fluor: 2.19e-08M

What do the screens show for `COc1ccc2c(c1)OCC(Cc1ccc(OC)c(OC(C)=O)c1)C2=O` (stereo not given)?
HSD17B inhib: inactive; AID923: inactive

What do the screens show for `c1ccc2c(c1)Cn1c-2nc2ccccc21`?
A350 fluor: inconclusive; HADH2 inhib: inactive; HSD17B inhib: 25.1µM; AID923: inactive; 4MU fluor: inconclusive

How did Cc1cc(N2CCN(C)CC2)nc2ccc(NC(=O)c3ccc4c(c3)OCO4)cc12 do in these assays?
A350 fluor: 2.4e-08M; HADH2 inhib: inactive; HSD17B inhib: inactive; AID923: inactive; 4MU fluor: 1.9e-08M

How did COc1ccc(N(CC(=O)NC2CCCC2)C(=O)CCC(=O)Nc2cc(C)on2)c(OC)c1 do in these assays?
A350 fluor: inactive; HADH2 inhib: inactive; HSD17B inhib: inactive; AID923: inactive; 4MU fluor: inactive

What do the screens show for `O=C(Nc1ccc(-c2nc3ccccc3o2)cc1)C1CCCO1` (stereo not given)?
A350 fluor: inactive; HADH2 inhib: inactive; HSD17B inhib: 25.1µM; AID923: inactive; 4MU fluor: inactive

How did CCN1/C(=C/C(=O)c2ccco2)Sc2ccccc21 do in these assays?
A350 fluor: 2.97e-08M; HADH2 inhib: 25.1µM; HSD17B inhib: inconclusive; AID923: inactive; 4MU fluor: 2.14e-08M

What do the screens show for `Cc1ccc(Cc2c(C)nc3nc(SCC(=O)NCc4ccco4)nn3c2C)cc1`?
A350 fluor: inactive; HADH2 inhib: inactive; HSD17B inhib: 13µM; AID923: inactive; 4MU fluor: inactive

What do the screens show for `CN(C(=O)c1ccccc1C(=O)O)C1CC(C)(C)NC(C)(C)C1`?
HADH2 inhib: inactive; HSD17B inhib: inactive; AID923: inactive

Results for COc1ccc(N(C)C(=O)CCC(=O)Nc2ccc3nc(N4CCOCC4)cc(C)c3c2)c(OC)c1 ?
A350 fluor: 4.9e-07M; HADH2 inhib: 25µM; HSD17B inhib: 25µM; AID923: inactive; 4MU fluor: 5.3e-07M

What do the screens show for `Cc1nc2c(C(=O)O)cnn2c(C)c1Cc1ccccc1F`?
A350 fluor: inconclusive; HADH2 inhib: inactive; HSD17B inhib: inconclusive; AID923: inactive; 4MU fluor: inconclusive

Results for CCC1=C2CC[C@H]3C(=O)N(CC)C(=O)[C@H]3[C@H]2[C@@]2(Cc3ccccc3)C(=O)N(CC3CC3)C(=O)N2C1=O ?
HSD17B inhib: inactive; AID923: inactive

How did Cc1noc(C)c1-c1cc(N(C)Cc2ccco2)ncn1 do in these assays?
A350 fluor: inactive; HADH2 inhib: inconclusive; HSD17B inhib: inconclusive; AID923: inactive; 4MU fluor: inactive

What do the screens show for `Cc1ccc(S(=O)(=O)C(C#N)c2nc3ccccc3nc2N2CCCCC2)cc1` (stereo not given)?
HADH2 inhib: inactive; HSD17B inhib: inactive; AID923: inactive
